Several values for one entry are separate records, joined by “and”; a condition that tells them apart may be missing. Identical values can stand only once. Inconclusive results are not listed. Entries that show only a call come without a potency. A structure can be active in one record and inactive in another. Activity calls are given as the source filed them. Unless noted, calls come from the whole dose curve; as a rule, active = well fitted curve in the direction sought with a large enough effect in the repeat runs; inconclusive = weak or mixed curves; inactive = no such curve, though single readings can be large; an effect the other way counts as inactive or inconclusive.
Assays:
[1] = qHTS assay to identify small molecule agonists of the hypoxia (HIF-1) signaling pathway - cell viability counter screen (AID 1224844; calls by dose curve; note: nearly all actives have a fitted effect of over 50% in size; note: potency is the fitted concentration of half-maximal effect)
How it was run: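 Tox21 10K compounds were added to HRE-bla ME-180 cells (0.5% dialyzed FBS) and incubated 17 hrs at 37C; ATP-based CellTiter-Glo luminescence then reported cell viability in the same wells.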

[2] = qHTS assay to identify small molecule agonists of H2AX (AID 1224845; active = well fitted activation curve with a large enough effect in the signal ratio in the repeat runs, not every such curve was filed as active; the % refers to the signal ratio; note: potency is the fitted concentration of half-maximal effect)
How it was run: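 Wild-type CHO-K1 cells plated overnight, then exposed 3 hr at 37C to compounds at 15 concentrations (0.76% DMSO). Lysed, then HTRF anti-pH2AX(S139)-cryptate/anti-H2AX-d2 detection after 24 hr at room temperature; emissions 665 and 620 nm.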

[3] = qHTS assay to identify small molecule agonists of H2AX - cell viability counter screen (AID 1224847; calls by dose curve; note: potency is the fitted concentration of half-maximal effect; nearly all actives have a fitted effect of over 30% in size)
How it was run: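 Viability of CHO-K1 (wild type) cells after 3 hr compound exposure was measured by CellTiter-Glo luminescence.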

[4] = qHTS RealTime-Glo MT Cell Viability Assay in HepG2 cells - 24 hour (AID 1224867); note: nearly all actives have a fitted effect of over 50% in size; note: potency is the fitted concentration of half-maximal effect
How it was run: (§1)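 HepG2 suspension premixed with RealTime-Glo reagents is plated at 600 cells per well and left 5 h at 37 C/5% CO2. Compounds in DMSO then go in, and bioluminescence reflecting viable cell number is recorded over 40 h.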

[5] = qHTS RealTime-Glo MT Cell Viability Assay in HEK293 cells - 32 hour (AID 1224868); note: nearly all actives have a fitted effect of over 50% in size; note: potency is the fitted concentration of half-maximal effect
How it was run: (§2)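 Reads taken at 0, 8, 16, 24, 32 and 40 h from the same wells. HEK293 cells (600/well) carried RealTime-Glo reagents from seeding, with compound added after a 5 h settle at 37 C.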

[6] = A CellTox Green Cytotoxicity Assay to monitor cytotoxicity in HEK293 cells - 0 hour (AID 1224869); note: nearly all actives have a fitted effect of over 50% in size
How it was run: (§3)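 Cytotoxicity was tracked continuously in HEK293 cells by a DNA-binding dye excluded from viable cells. Compounds were transferred in DMSO 5 h after seeding; fluorescence was recorded at intervals up to 40 h.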

[7] = qHTS RealTime-Glo MT Cell Viability Assay in HepG2 cells - 40 hour (AID 1224870); note: nearly all actives have a fitted effect of over 50% in size; note: potency is the fitted concentration of half-maximal effect
How it was run: (§4)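 HepG2 cells mixed with RealTime-Glo MT reagents (NanoLuc plus cell-permeant prosubstrate) were seeded at 600 cells/well, incubated 5 h at 37 C/5% CO2, then pinned with compounds in DMSO; nonlytic luminescence tracked viability during 40 h treatment.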

[8] = A CellTox Green Cytotoxicity Assay to monitor cytotoxicity in HEK293 cells - 40 hour (AID 1224871); note: nearly all actives have a fitted effect of over 45% in size; note: potency is the fitted concentration of half-maximal effect
How it was run: as §3

[9] = qHTS RealTime-Glo MT Cell Viability Assay in HEK293 cells - 16 hour (AID 1224872); note: nearly all actives have a fitted effect of over 50% in size; note: potency is the fitted concentration of half-maximal effect
How it was run: as §2

[10] = qHTS RealTime-Glo MT Cell Viability Assay in HepG2 cells - 8 hour (AID 1224873); note: nearly all actives have a fitted effect of over 55% in size; note: potency is the fitted concentration of half-maximal effect
How it was run: as §4

[11] = A CellTox Green Cytotoxicity Assay to monitor cytotoxicity in HEK293 cells - 24 hour (AID 1224875); note: nearly all actives have a fitted effect of over 45% in size; note: potency is the fitted concentration of half-maximal effect
How it was run: as §3

[12] = A CellTox Green Cytotoxicity Assay to monitor cytotoxicity in HepG2 cells - 16 hour (AID 1224876); note: nearly all actives have a fitted effect of over 45% in size; note: potency is the fitted concentration of half-maximal effect
How it was run: (§5)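 Real-time, homogeneous cytotoxicity readout: dead-cell DNA staining by CellTox Green in HepG2 monolayers, fluorescence measured at timed intervals up to 40 h of continuous compound exposure.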

[13] = qHTS RealTime-Glo MT Cell Viability Assay in HepG2 cells - 32 hour (AID 1224877); note: nearly all actives have a fitted effect of over 55% in size; note: potency is the fitted concentration of half-maximal effect
How it was run: as §1

[14] = A CellTox Green Cytotoxicity Assay to monitor cytotoxicity in HepG2 cells - 24 hour (AID 1224878); note: nearly all actives have a fitted effect of over 45% in size; note: potency is the fitted concentration of half-maximal effect
How it was run: as §5

[15] = A CellTox Green Cytotoxicity Assay to monitor cytotoxicity in HepG2 cells - 40 hour (AID 1224879); note: nearly all actives have a fitted effect of over 40% in size; note: potency is the fitted concentration of half-maximal effect
How it was run: as §5

[16] = qHTS RealTime-Glo MT Cell Viability Assay in HEK293 cells - 0 hour (AID 1224880); note: nearly all actives have a fitted effect of over 45% in size; note: potency is the fitted concentration of half-maximal effect
How it was run: (§6)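 Nonlytic bioluminescent viability monitoring. HEK293 at 600 cells/well with reagent; 5 h settle; compound transfer by pintool; plates held at 37 C and read at set time points.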

[17] = qHTS assay to identify small molecule antagonists of the estrogen related receptor (ERR) signaling pathway from Tox21 library (AID 1224848); note: nearly all actives have a fitted effect of over 50% in size; note: potency is the fitted concentration of half-maximal effect
How it was run: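 Cells: ERR line, 2,000/well; 6 h preincubation 37 C/5% CO2. Cpd in DMSO via pin tool; 18 h, 37 C. ONE-Glo, 30 min RT, luminescence.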

[18] = qHTS assay to identify small molecule agonists of the estrogen related receptor (ERR) signaling pathway from Tox21 library (AID 1224849; calls by dose curve; note: nearly all actives have a fitted effect of over 15% in size); conditions: ERR reporter cell line, ONE-Glo luciferase, 18 h; at 92.4 µM (top of the series)
How it was run: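 Agonist signal is luciferase luminescence from an ERR reporter cell line treated 18 h at 37 C with DMSO-dissolved compounds, read 30 min after ONE-Glo addition at room temperature.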

[19] = qHTS RealTime-Glo MT Cell Viability Assay in HEK293 cells - 40 hour (AID 1224874); conditions: RealTime-Glo luminescence; max response: stronger effect = lower value; note: nearly all actives have a fitted effect of over 50% in size; note: potency is the fitted concentration of half-maximal effect
How it was run: as §6

[20] = qHTS assay to identify small molecule agonists of the hypoxia (HIF-1) signaling pathway (AID 1224846; active = well fitted activation curve with a large enough effect in the signal ratio in the repeat runs, not every such curve was filed as active; the % refers to the signal ratio)
How it was run: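 Steps: seed ME-180 HRE-bla cells (2,000/well, 0.5% dialyzed FBS); incubate 5 hrs at 37C; pin-transfer compounds or DMSO; incubate 17 hrs; add LiveBLAzer B/G substrate CCF4-AM; measure reporter activation by FRET.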

With `CCCCCCCC[N+](C)(CCCCCCCC)CCCCCCCC` the Potency [1] was 15.5 µM (active) and 9.79 µM (active) and 19.5 µM (active), the Potency [2] was “inactive and 17.9 µM (active)” and the Potency [3] was 44.9 µM (active) and 567 nM (active) and 35.7 µM (active). For the same compound, the Potency [4] was 10.9 µM (active) and 21.9 µM (active) and 9.77 µM (active), the Potency [5] was 218 nM (active) and 138 nM (active) and 1.55 µM (active) and the Potency [6] was “inactive”. The Potency [7] was 9.75 µM (active) and 15.5 µM (active) and 8.71 µM (active), the Potency [8] was 24.5 µM (active) and 27.6 µM (active) and 12.3 µM (active) and the Potency [9] was 2.75 µM (active) and 1.1 µM (active) and 6.16 µM (active). For the same compound, the Potency [10] was 17.3 µM (active) and 30.9 µM (active) and 17.4 µM (active), the Potency [11] was 21.8 µM (active) and 21.9 µM (active) and 9.77 µM (active) and the Potency [12] was 15.5 µM (active) and 21.9 µM (active) and 17.4 µM (active). For the same compound, the Potency [13] was 9.75 µM (active) and 19.5 µM (active) and 8.71 µM (active), the Potency [14] was 9.75 µM (active) and 19.5 µM (active) and 15.5 µM (active) and the Potency [15] was 13.8 µM (active) and 19.5 µM (active). For the same compound, the Potency [16] was “inactive”.
For `CC(C)(c1ccccc1)c1ccc(O)cc1`, the Potency [4] was “inactive”, the Potency [5] was 27.5 µM (active) and the Potency [6] was “inactive”. The Potency [7] was “inactive”, the Potency [10] was “inactive and 49 µM (active)” and the Potency [11] was 21.7 µM (active) and 43.6 µM (active). The Potency [12] was 24.5 µM (active), the Potency [13] was “inactive” and the Potency [14] was 48.6 µM (active) and 21.9 µM (active). The Potency [15] was 48.6 µM (active) and 24.5 µM (active) and the Potency [16] was “inactive”.
For `CCC1(c2ccc(N)cc2)CCC(=O)NC1=O` (centres undefined), the Potency [1] was “inactive”, the Potency [2] was “inactive” and the Potency [17] was “inactive”. The Potency [4] was “inactive”, the Potency [5] was “inactive” and the Potency [6] was “inactive”. The Potency [7] was “inactive”, the Potency [8] was “inactive” and the Potency [9] was “inactive”. The Potency [10] was “inactive”, the Potency [11] was “inactive” and the Potency [12] was “inactive”. For the same compound, the Potency [13] was “inactive”, the Potency [14] was “inactive” and the Potency [15] was “inactive”. For the same compound, the Potency [16] was “inactive”.
In the case of `C=CC(=O)OCC(CC)(COC(=O)C=C)COC(=O)C=C`, the Potency [1] was 20 µM (active) and 12.3 µM (active), the Potency [17] was 15.8 µM (active) and 19.3 µM (active) and the activity change, positive = activation [18] was -82.1% (inactive) and -76.4% (inactive). The Potency [4] was 25.2 µM (active) and 12.3 µM (active), the Potency [5] was 3.56 µM (active) and 11 µM (active) and the Potency [6] was “inactive”. For the same compound, the Potency [7] was 35.6 µM (active) and 12.3 µM (active), the Potency [8] was 4.48 µM (active) and 7.76 µM (active) and the Potency [10] was 22.5 µM (active) and 9.77 µM (active). The Potency [19] was 3.56 µM (active) and 9.77 µM (active), the Potency [11] was “inactive” and the Potency [12] was “inactive”. For the same compound, the Potency [13] was 25.2 µM (active) and 12.3 µM (active), the Potency [14] was 14.2 µM (active) and the Potency [15] was 12.6 µM (active). For the same compound, the Potency [16] was “inactive”.
With `CCOC(=O)c1ccccc1N` the Potency [1] was “inactive”, the Potency [2] was “inactive” and the outcome [20] was “inactive”. For the same compound, the Potency [4] was “inactive”, the Potency [5] was “inactive” and the Potency [6] was “inactive”. The Potency [7] was “inactive”, the Potency [10] was “inactive” and the max response [19] was -0.283% (inactive) and 0.344% (inactive). For the same compound, the Potency [11] was “inactive”, the Potency [12] was “inactive and 49 µM (active)” and the Potency [13] was “inactive”. The Potency [14] was “inactive and 49 µM (active)”, the Potency [15] was “inactive and 54.9 µM (active)” and the Potency [16] was “inactive”.
In the case of `O=C1C(Cl)=C(Cl)C(=O)c2ccccc21`, the Potency [1] was 7.79 µM (active), the Potency [3] was 22.6 µM (active) and 14.2 µM (active) and the Potency [17] was 24.4 µM (active) and inactive. The Potency [4] was 24.6 µM (active) and 11 µM (active), the Potency [5] was 6.19 µM (active) and 7.76 µM (active) and the Potency [6] was “inactive”. The Potency [7] was 34.8 µM (active) and 17.4 µM (active), the Potency [8] was 3.9 µM (active) and 4.9 µM (active) and the Potency [10] was 21.9 µM (active) and 6.92 µM (active). The Potency [11] was 3.9 µM (active) and 6.92 µM (active), the Potency [12] was 12.3 µM (active) and 4.9 µM (active) and the Potency [13] was 31 µM (active) and 12.3 µM (active). For the same compound, the Potency [14] was 12.3 µM (active) and 3.89 µM (active), the Potency [15] was 17.4 µM (active) and 4.36 µM (active) and the Potency [16] was 5.51 µM (active).
With `Nc1ccc([N+](=O)[O-])cc1N` the Potency [1] was 21.9 µM (active) and inactive, the outcome [20] was “inactive” and the Potency [17] was “inactive”. For the same compound, the activity change, positive = activation [18] was -63% (inactive) and 34.6% (active), the Potency [4] was “inactive” and the Potency [5] was “inactive”. The Potency [6] was “inactive”, the Potency [7] was “inactive” and the Potency [8] was “inactive”. The Potency [10] was “inactive”, the max response [19] was 0.0622% (inactive) and -18.5% (inactive) and the Potency [11] was “inactive”. The Potency [12] was “inactive”, the Potency [13] was “inactive” and the Potency [14] was “inactive”. For the same compound, the Potency [15] was “inactive” and the Potency [16] was “inactive”.
For `CCCCCCCCCC(CC)c1ccc(S(=O)(=O)O)cc1` (centres undefined), the Potency [2] was “inactive”, the outcome [20] was “inactive” and the Potency [4] was “inactive”. The Potency [5] was 39.3 µM (active) and inactive, the Potency [6] was “inactive” and the Potency [7] was “inactive”. The Potency [9] was “inactive”, the Potency [10] was “inactive” and the Potency [12] was 49 µM (active) and 16.9 µM (active) and 42 µM (active). The Potency [13] was “inactive”, the Potency [14] was 54.9 µM (active) and 21.3 µM (active) and 38.9 µM (active) and the Potency [15] was 21.3 µM (active) and 38.9 µM (active). For the same compound, the Potency [16] was “inactive”.
In the case of `O=NN(c1ccccc1)c1ccccc1`, the Potency [1] was “inactive”, the Potency [2] was “inactive” and the outcome [20] was “inactive”. For the same compound, the Potency [4] was “inactive”, the Potency [5] was “inactive” and the Potency [6] was “inactive”. The Potency [7] was “inactive”, the Potency [8] was “inactive” and the Potency [10] was “inactive”. For the same compound, the Potency [11] was “inactive”, the Potency [12] was “inactive” and the Potency [13] was “inactive”. For the same compound, the Potency [14] was “inactive”, the Potency [15] was “inactive” and the Potency [16] was “inactive”.
